# In the library only some 3.5% were active in any assay of this set; here they are far more common.
# MITF primary – inhibitors of human MITF; O75030; AlphaScreen MITF homodimerization, bead proximity signal; inhibition, % at 2.6 µM; hit rate 0.91% among 650,000; AID 1259374; in the data active = inhibition above about 50%;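 also: 0% = vehicle wells with protein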
# FBW7 act – human FBW7 E3 ligase activation, primary screen | Q969H0 | AlphaScreen FBW7–phospho-cyclin E peptide binding, activator screen | normalized activity (activation), % at 26.1 µM | hit rate 0.13% among 650,000 | AID 1259310; in the data active = normalized activity above about 1.9%;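 also: purified mutant Fbw7 with reduced substrate affinity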
# GPR151 activ – activators of human GPR151; Q8TDV0; PathHunter beta-arrestin GPR151 cells, luminescence; AID 1508602; activation, % at 11.2 µM; hit rate 1% among 650,000; in the data active = activation above about 4.9%;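 also: 0% = median of compound wells and 100% = cells with positive control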
# Target sequence (Q8TDV0 whole entry, looked up): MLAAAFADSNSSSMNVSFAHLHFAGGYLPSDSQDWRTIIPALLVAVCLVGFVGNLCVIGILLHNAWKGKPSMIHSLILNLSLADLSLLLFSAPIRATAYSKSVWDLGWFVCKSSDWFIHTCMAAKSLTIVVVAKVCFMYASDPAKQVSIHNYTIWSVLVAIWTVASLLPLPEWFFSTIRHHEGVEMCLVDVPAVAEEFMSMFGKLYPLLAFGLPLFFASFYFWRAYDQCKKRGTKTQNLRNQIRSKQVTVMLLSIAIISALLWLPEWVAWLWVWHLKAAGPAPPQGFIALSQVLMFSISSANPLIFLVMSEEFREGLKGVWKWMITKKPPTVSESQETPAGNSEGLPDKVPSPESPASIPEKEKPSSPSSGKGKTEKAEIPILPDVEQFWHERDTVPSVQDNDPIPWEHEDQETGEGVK
# TEAD-YAP block – TEAD-YAP interaction inhibition. HEK-TIYL cells, TEAD-Gal4/YAP UAS-luciferase luminescence. hit rate 1.4% among 640,000. inhibition, % at 9.12 µM; in the data active = inhibition above about 32%;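 also: 0% = median of test compound wells and 100% = reference inhibitor wells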
# MITF inh conf – confirmation of human MITF inhibitors; shares compounds with MITF primary; AlphaScreen MITF homodimerization, biotin/His-MITF beads; inhibition, % at 2.6 µM; hit rate 16% among 4,700; AID 1259372;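 active = inhibition above a cutoff derived from the DMSO control wells, cut at about 28% in these data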;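 also: 0% = MITF dimer wells with DMSO only; inhibitors lower the bead chemiluminescence by keeping MITF from dimerizing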
# AS interf DR – AlphaScreen optical interference, dose response counter-screen | shares compounds with MITF primary | AlphaScreen optical interference counterscreen, cell-free | IC50, µM | hit rate 6% among 480 | AID 1259373; call rule not given here
# AS interf ctr – AlphaScreen optical interference, counter-screen | shares compounds with MITF primary | LysRS AlphaScreen counterscreen, signal interference, triplicate | inhibition, % at 2.6 µM | hit rate 7.6% among 4,700 | AID 1259376;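 active = inhibition above a cutoff derived from the DMSO control wells, cut at about 30% in these data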
# Numbers without * were called inactive; x = no result given.
SMILES,MITF primary,FBW7 act,GPR151 activ,TEAD-YAP block,MITF inh conf,AS interf ctr,others
CCOC(=O)c1cnn(-c2ccccc2Cl)c1CNCCNC(C)=O,83*,0,-1,1,1,-3,
Cc1ccc2c(Cl)c(C(=O)NCc3ccncc3)sc2c1,70*,0,0,5,4,4,
CN1C(=O)c2ccccc2CC1(C)C,10,0,0,-1,x,x,
O=C(Nc1nc(-c2ccccn2)cs1)C12CC3CC(CC(O)(C3)C1)C2,55*,0,-3,-4,61*,100*,
COCCNC(=O)c1ccc(-c2ccccc2OC)nc1NCC1CC1,-7,0,-1,-5,x,x,
COc1cc(C(=O)N[C@H](C(=O)NCc2ccc(C)cc2)C(C)C)cc(OC)c1OC,2,0,-1,1,x,x,
CC1CCCCN1Cc1ccccc1C#N (configuration not stated),71*,0,2,1,-12,-7,
O=C(O)c1cccc(N2C(=O)CC(Nc3ccc(N4CCOCC4)cc3)C2=O)c1 (configuration not stated),70*,0,-2,-5,69*,4,AS interf DR=>6.6
COc1ccc2c(c1)CC(c1nc3ccc(-c4ccncc4)cc3c(=O)[nH]1)CO2 (configuration not stated),21,1,0,2,x,x,
Cc1nn(-c2ccc(F)cc2)c(C)c1CNCc1ccccc1,70*,0,0,-3,25,10,
CCOc1cc(-c2ccc(I)o2)cc(=O)c2c(C)oc(C)c12,58*,0,-1,-2,37*,-2,
CC1CCC(N2CCN(Cc3cccnc3)CC2)CC1 (configuration not stated),84*,0,0,7,-5,15,
O=C(c1cccc(Cl)c1)N1CCN(Cc2ccccc2Cl)CC1,58*,0,2,-9,8,12,
O=C(O)CN1C(=O)/C(=C/c2ccc(SCc3ccco3)o2)SC1=S,40,-1,1,2,x,x,
O=C(OCN1C(=O)c2ccccc2C1=O)c1cc2c(s1)CCC2,74*,0,0,2,77*,6,AS interf DR=>7.1
CN(C)CCCNS(=O)(=O)c1ccc2c(c1)OCCO2,63*,0,-2,-4,16,16,
CCCCc1nc2ccccc2c(C(=O)O)c1C,8,0,3,7,x,x,
O=C(NCc1ccc(F)cc1)c1ccc(CNS(=O)(=O)c2ccc(Br)cc2)cc1,10,0,-1,-3,x,x,
CO/N=C(/C(=O)N[C@@H]1C(=O)N2C(C(=O)O)=C(COC(C)=O)CS[C@H]12)c1csc(N)n1,23,0,0,2,x,x,
COc1ccc(CN2CCN(C3CCCC3)C(CCO)C2)cc1O (configuration not stated),12,0,-1,0,x,x,
CN(C)c1ccc(CN2CCN(c3ncccn3)CC2)cc1,34,0,-2,2,x,x,
O=C(CN1CCN(CC(=O)c2ccco2)CC1)Nc1ccccc1F,66*,0,1,-10,9,14,
CN(C)CCOc1ccccc1-c1ccccc1,61*,0,1,3,-1,14,
C/C=C/c1ccc(OCCCNC(C)CC)c(OC)c1 (configuration not stated),83*,0,0,-4,-1,-4,
Cc1oc(-c2ccccc2Cl)nc1CS(=O)CC(=O)NCc1ccccn1 (configuration not stated),-4,1,0,2,x,x,
SMILES,MITF primary,FBW7 act,GPR151 activ,TEAD-YAP block,MITF inh conf,AS interf ctr,others
c1ccc(-c2cc(N3CCC4(CC3)OCCO4)nc(-c3ccccn3)n2)nc1,114*,-1,1,68*,116*,100*,
O=C1N=c2ccc(Br)cc2=C1c1[nH]c(=O)[nH]c1O,-7,0,-1,3,x,x,
O=C(CN1CCc2ccccc2C1)Nc1ccc(C(=O)N2CCCCC2)cc1,60*,0,2,-16,11,19,
O=C(NCc1ccc(F)cc1)c1ccc(N2CC3CC(C2)c2cccc(=O)n2C3)c(NS(=O)(=O)c2ccc3c(c2)OCCO3)c1 (configuration not stated),3,0,3,-1,x,x,
CC1CCN(c2ncnc3c2cnn3-c2ccc(Cl)cc2)CC1,4,0,1,20,x,x,
CCSc1nc2c(c(=O)[nH]1)C(c1ccc(O)c(OC)c1)C1=C(CCCC1=O)N2 (configuration not stated),61*,0,-1,1,0,8,
COc1cccc(C(=O)N2CCN(Cc3ccc(Br)cc3)CC2)c1,61*,0,0,8,21,9,
CCCC(=O)Nc1nc2ccc(NC(=O)c3cccs3)cc2s1,0,0,-1,-20,x,x,
COc1ccc(NC(=O)CN(C)C(C)C(=O)N2CCCCC2)cc1 (configuration not stated),66*,0,2,0,-3,12,
CC1CC(C)CN(C(=O)C(C)N(C)CC(=O)Nc2ccc(Cl)cc2)C1 (configuration not stated),51*,0,0,7,8,10,
O=C(Cn1c2ccccc2n2nc(-c3cccs3)nc12)c1ccccc1,-3,0,1,-7,x,x,
CCOC(=O)CSc1nnc(CNC(=O)c2ccc(OC)cc2)n1CC,16,0,0,5,x,x,
Cc1ccc(/C=C/C(=O)NCc2ccccn2)o1,61*,-1,2,1,39*,19,AS interf DR=>6.5
Cc1nc2cc(F)ccc2n1C1CCN(C(=O)C23CC4CC(CC(C4)C2)C3)CC1,26,0,4,-4,x,x,
COC(=O)c1ccc(N2C(=O)C=CC2=O)cc1,-9,0,-1,2,x,x,
CCOc1ccc(C(c2nnnn2Cc2cccs2)N2CCN(CC)CC2)cc1 (configuration not stated),-10,0,0,3,x,x,
O=C(CNCc1cccnc1)Nc1ccc2c(c1)OCO2,59*,0,0,0,2,8,
OC(CNCCN1CCOCC1)COc1ccccc1 (configuration not stated),75*,0,1,-6,4,2,
O=C(O)c1cc2ncc(-c3n[nH]c(-c4cnc5cc(C(=O)O)nn5c4)c3[N+](=O)[O-])cn2n1,68*,-1,1,-9,58*,-15,AS interf DR=>6.5
COc1cccc(CN2CCN(C3CCCCC3C)CC2)c1OC (configuration not stated),86*,0,-2,1,20,10,
CC(=O)N/N=C/c1ccccc1OCc1ccccc1F,2,0,1,1,x,x,
N#C/C(=C\c1cccc(F)c1)c1ccccc1,0,0,0,-8,x,x,
COc1ccc(C(=O)N2CCN(Cc3cccnc3)CC2)cc1,67*,0,1,-2,8,18,
Cc1[nH]c2ccccc2c1CCNC(=O)/C(=C/c1ccccc1)NC(=O)c1ccccc1Cl,-6,0,0,20,x,x,
O=C(c1ccc([N+](=O)[O-])cc1)N1CCSC1c1ccc([N+](=O)[O-])cc1 (configuration not stated),12,0,2,-3,x,x,
SMILES,MITF primary,FBW7 act,GPR151 activ,TEAD-YAP block,MITF inh conf,AS interf ctr,others
Cc1nn(-c2ccccc2)c2sc(C(=O)NNC(=O)c3ccc([N+](=O)[O-])cc3)cc12,6,0,-1,2,x,x,
CSc1ccc(NC(=O)C2CC23CCN(Cc2coc4ccc(C)cc4c2=O)CC3)cc1 (configuration not stated),4,0,1,0,x,x,
C=CCNC(=O)c1c(C)cc(C)cc1C,-6,0,2,8,x,x,
COC(=O)C1(C)NC(c2ccc(O)c(OC)c2)C2C(=O)N(C)C(=O)C21 (configuration not stated),6,0,-1,-5,x,x,
O=C(c1ccc2c(c1)C(=O)N(c1ccccn1)C2=O)N1CCc2ccccc2C1,-10,0,-1,-5,x,x,
O=C(c1ccco1)N1CCN(Cc2ccccc2[N+](=O)[O-])CC1,76*,1,-1,-12,-3,-1,

# Bioassay records from PubChem.
